KKLEB cytotox: cytotoxicity in KKLEB CF airway cells, primary screen, cytotoxicity control for CF NF-kB inhibitor project, cell-based, uHTS, fluorescence assay plates; 360,000 compounds, 0.36% hits; activity change (cytotoxicity), % at 5 µM; KKLEB CF airway cells viability, ATPlite luminescence, overnight; active compounds read low; cells stimulated with P. aeruginosa culture filtrate;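 active means corrected activity change at or below -50% at 5 µM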
CF NFkB block: inhibitors of PAF-induced NF-kB signaling, primary screen, cell-based, GFP fluorescence, uHTS; KKLEB NF-kB-GFP reporter, GFP fluorescence overnight; 360,000 compounds, 0.86% hits; inhibition, % at 5 µM; AID 588850, 2011;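 active means at least 50% inhibition at 5 µM, scaled per plate between neutral and stimulator controls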;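 further: PAF is a Pseudomonas aeruginosa culture filtrate used as stimulus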
HIF-2a inh: HIF-2a reporter inhibitors, primary screen, luminescence, 786-0 RCC cells | 360,000 compounds, 0.72% hits | inhibition, % at 18.8 µM | 786-0 RCC cells HIF-2a reporter, luciferase luminescence, overnight;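 active means inhibition of the luminescence signal of 40% or more relative to plate controls, in a single-dose primary screen at 18.75 µM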
TWEAK-Fn14 inh: inhibitors of TWEAK-Fn14 signaling, primary screen, luciferase reporter cells, uHTS; inhibition, % at 10 µM; TWEAK-stimulated Fn14 reporter cells, luciferase luminescence, 8 h; 360,000 compounds, 2% hits; AID 1159606, 2016; in the data active means inhibition above about 50%
TROY signal inh: inhibitors of TROY-driven NF-kB signaling, primary screen, Q293 LMP1-TROYcd cells, NF-kB luciferase, uHTS | Q293 LMP1-TROYcd NF-kB luciferase reporter, 4 h | inhibition, % at 10 µM | 360,000 compounds, 0.98% hits | AID 1347056, 2019;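 active means compounds whose plate-normalised and pattern-corrected inhibition of the luciferase reporter signal at the single screening dose is 50% or more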
Peg3 prom inh: Peg3 promoter-driven luciferase inhibitors, primary screen, cell-based, HeLa, luciferase luminescence. HeLa PEG-Prom luciferase reporter, overnight. inhibition, % at 20 µM. 360,000 compounds, 1.7% hits. AID 588405, 2011;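 active means inhibition of at least 50% at 20 µM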
Large screens that a line does not name were inactive; ! = a repeat was not active. Only some compounds are listed: those with a hit (about 4% of all), similar ones and a draw of the others.

C[C@]12CCC(=O)C=C1CC[C@@H]1[C@@H]2[C@@H](O)C[C@@]2(C)[C@H]1CC[C@]2(O)C(=O)COC(=O)CCC(=O)O	CF NFkB block 75
CC(C)CC(=O)Nc1ccc(-c2nc3ccccc3c(=O)[nH]2)cc1	TWEAK-Fn14 inh 60.8
CC(C)c1nc2sc3c(NCc4ccccc4)ncnc3c2c2c1COC(C)(C)C2	none
Cc1ccc(NC(=O)CN(C)CC(=O)Nc2ccccc2Oc2ccccc2)cc1	none
NC(Cc1ccc(Cl)cc1)c1csc(Nc2ccc(-c3ccccc3)nn2)n1 (stereo not drawn)	Peg3 prom inh 99
CC(C)NC(=O)c1ccc(C(C)C)cc1	none
CCCn1c(=O)c2c(nc3n2CCCN3Cc2ccccc2)n(C)c1=O	none
CN(C)CCOc1ccc(-c2c(-c3ccccc3)sc3ccccc23)cc1	KKLEB cytotox -89.2, CF NFkB block 82.3, Peg3 prom inh 100.2
Cn1c2ccccc2c(=O)c2cc(C#CC3=CCCCC3)ccc21	TROY signal inh 60
CC1(C)CCN2CCC(C)(C)c3c(O)ccc1c32	TWEAK-Fn14 inh 63.9
O=C(Nc1cccc(S(=O)(=O)N2CCCCC2)c1)c1ccc(N2CCCC2=O)cc1	none
CCOc1ccccc1NC(=O)COC(=O)c1cccc(-c2ccc(OC(C)=O)cc2)c1	TWEAK-Fn14 inh 64, TROY signal inh 62
OC(COC1CCCCC1)CN1CCN(c2ccccc2)CC1 (stereo not drawn)	none
Cc1ccc(CNc2nc3ccccc3s2)s1	TWEAK-Fn14 inh 80
Cc1ccc(C(=O)NCC(=O)Nc2ccc3c(c2)OCCO3)cc1	none
CN(C)/C=C/C(=O)c1ccc(N2CCN(c3ncc(C(F)(F)F)cc3Cl)CC2)cc1	Peg3 prom inh 72.6
Clc1ccccc1-c1nnc2sc(CCc3ccccc3)nn12	none
CCn1c2ccccc2c2nc3cc(C(=O)O)ccc3nc21	KKLEB cytotox -63
O=[N+]([O-])c1ccc(N2CCN(C(=S)NCc3ccc(Cl)cc3)CC2)cc1	TWEAK-Fn14 inh 64.3
Cc1ccc(-c2nc(=S)c3c(n2CCN2CCOCC2)CC(C)(C)OC3)cc1	TROY signal inh 52.2
CCCCN(C)C(=O)c1ccc(Nc2nc(C(N)Cc3ccccc3)cs2)nc1 (stereo not drawn)	none
O=C(Nc1ccccc1)c1ccc2c(c1)OCCO2	none
CCN(CC)S(=O)(=O)c1ccc(N2CCOCC2)c(NC(=O)c2ccc(C#N)cc2)c1	none
Cc1ccc(S(=O)(=O)N2CCN(C(=O)CSc3nccn3C)CC2)cc1	TROY signal inh 60
O=c1[nH]c2cc3c(cc2cc1CN(CCc1ccccc1)C(=S)NCCCN1CCOCC1)OCCO3	none
CCN(CC)CCCNc1nc2ccccc2c2[nH]c3ccc(OC)cc3c12	TROY signal inh 68.5, Peg3 prom inh 99.3
N#C/C(=C(/O)COc1ccc(Cl)cc1)c1nc2ccccc2s1	CF NFkB block 50
CCOC(=O)c1cc([N+](=O)[O-])sc1NC(=O)CC	TWEAK-Fn14 inh 99
O=C(CNc1ccccc1N1CCCC1=O)Nc1cc(C(F)(F)F)ccc1-n1cncn1	none
COc1ccc(-c2cc(C(=O)N(C)Cc3ccc(F)cc3)c3ccccc3n2)cc1OC	none
Cc1cc(C(=O)CCl)c(C)n1Cc1ccco1	Peg3 prom inh 62
COc1cccc(-n2nnnc2S(C)(=O)=O)c1	CF NFkB block 93.5, HIF-2a inh 87.3, Peg3 prom inh 103.2
c1ccc2c(-c3cc(NCc4ccncc4)n4nccc4n3)cccc2c1	none
COc1ccc([C@@H]2CC(=O)[C@@H]3CN(S(=O)(=O)c4ccc(Cl)cc4)[C@H](c4ccc(C)cc4)C[C@@H]3N2S(=O)(=O)c2ccccc2)cc1	none
Nc1nc(Sc2ccc([N+](=O)[O-])c3nonc23)c2[nH]cnc2n1	Peg3 prom inh 67
Cn1c(N)c(C(=O)CSc2nc3ccccc3c(=O)n2Cc2ccccc2)c(=O)n(C)c1=O	KKLEB cytotox -72.2, CF NFkB block 87.5
Oc1ccc(C[C@@H]2CNCCN2CCc2cc(C(F)(F)F)cc(C(F)(F)F)c2)cc1	Peg3 prom inh 103
COc1ccc(Nc2ncc(C(=O)N3CCC(C(N)=O)CC3)c3ccccc23)cc1	none
O=C(Nc1cccc(N2C(=O)C=CC2=O)c1)c1cccs1	Peg3 prom inh 92.1
Oc1ccccc1C=NNC(=S)NC1CC2C=CC1C2 (stereo not drawn)	none
COc1ccccc1-c1ccc2c(c1)C(C)(Cc1ccc(Cl)c(Cl)c1)C(=O)N2 (stereo not drawn)	none
CCC1(c2ccc(C)cc2)NC(=O)N(C(C)C(=O)Nc2ccc(N3CCOCC3)cc2)C1=O (stereo not drawn)	none
Cc1cc(C)c2nc(N3CCC(C(=O)NCCCN4CCCCC4)CC3)sc2c1	Peg3 prom inh 70
CC1(C(=O)O)CCCN(C(=O)c2ccc(OC(F)F)cc2)C1 (stereo not drawn)	none
COc1ccc(C(C)=O)cc1CN1C(=O)NC(c2ccccc2)(c2ccccc2)C1=O	none
COc1ccc(-n2c(=S)[nH]c3cc(C(=O)Nc4ccc(OC)c(OC)c4)ccc3c2=O)cc1	KKLEB cytotox -70
COc1ccc(CCC(=O)NNC(=O)c2ccc(F)cc2)cc1	TWEAK-Fn14 inh 52.6
CN(C(=O)COC(=O)c1ccccc1SCC(=O)N1CCCC1)c1ccccc1	none
CC(C)CN(C(=O)CSc1nc(-c2ccccc2)cn1N)c1c(N)n(Cc2ccccc2)c(=O)[nH]c1=O	TROY signal inh 54
Cc1ccc(-c2nc(N3CCN(C)CC3)c3ccccc3n2)cc1	none
Cc1ccc2c(c1)S/C(=C\c1cccc[n+]1C)N2CCO	none
O=C1NC(=O)/C(=C/c2ccccc2OCc2ccccc2)S1	TROY signal inh 55
Cc1ccc2c(c1)C(=O)N1c3cc(C)c(C)cc3NC(=O)C1C(=O)N2 (stereo not drawn)	none

Assay outcomes (PubChem)
